Shown are actives, neighbours in structure and some others; about 3.2% of the full set was active somewhere.
PriA SSB inh: inhibitors of Klebsiella pneumoniae PriA binding to SSB C-terminal tail; AlphaScreen SSBct-PriA binding, biotinylated peptide; inhibition, % at 33 µM; 0.6% of 430,000 active; in the data active = inhibition mostly above about 37%, no sharp cut-off; inactive = mostly below about 20%;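 also: plate controls were negative control peptide for no effect and reference peptide for full effect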
Mtb FBA inh: inhibitors of M. tuberculosis fructose-bisphosphate aldolase | P9WQA3 | purified M. tuberculosis FBA, fluorescence read-out | inhibition, % at 1 µM | 2.3% of 360,000 active;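 also: 0% = vehicle and 100% = reference inhibitor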
Target sequence (P9WQA3 whole entry, looked up): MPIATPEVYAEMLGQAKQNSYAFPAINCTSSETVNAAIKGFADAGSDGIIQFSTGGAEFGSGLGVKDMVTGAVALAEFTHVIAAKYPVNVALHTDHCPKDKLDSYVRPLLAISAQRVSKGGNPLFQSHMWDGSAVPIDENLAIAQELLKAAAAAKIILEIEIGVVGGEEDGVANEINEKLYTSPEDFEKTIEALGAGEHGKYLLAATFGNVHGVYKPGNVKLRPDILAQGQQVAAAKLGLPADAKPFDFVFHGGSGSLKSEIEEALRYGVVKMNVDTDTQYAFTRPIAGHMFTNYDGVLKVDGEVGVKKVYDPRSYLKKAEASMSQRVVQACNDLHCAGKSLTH
GDH-TPI counter-1: GDH-TPI coupled enzyme inhibition counter-screen; GDH-TPI coupled enzyme counterscreen, NADH absorbance; 1.2% of 360,000 active; inhibition, % at 4.8 µM; in the data active = inhibition above about 30%;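 also: 0% = DMSO wells and 100% = wells lacking the enzyme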
Mtb bLac sens: beta-lactam sensitization of Mtb H37Rv | M. tuberculosis H37Rv growth with meropenem, percent inhibition | inhibition, % at 25 µM | 0.27% of 330,000 active | AID 434955; call rule not given here;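 also: growth measured after seven days incubation then overnight dye step; 0% = bacteria only wells and 100% = bacteria with antibiotic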
UGM FP inh: inhibitors of M. tuberculosis UDP-galactopyranose mutase; purified UGM, fluorescence polarization probe displacement; inhibition, % at 10 µM; 0.06% of 320,000 active; AID 504406; in the data active = inhibition above about 10%, passing the limit was not always enough
Rv3671c inh: inhibitors of M. tuberculosis serine protease Rv3671c; inhibition, % at 5.96 µM; 0.048% of 320,000 active; AID 2606; in the data active = inhibition above about 38%;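 also: extracellular domain of Rv3671c used as enzyme; 0% = enzyme with DMSO and 100% = no enzyme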
Mtb FBA confirm: Mtb FBA inhibition, confirmed | purified M. tuberculosis FBA, fluorescence read-out | 78% of 5,600 active | inhibition, % at 1 µM | shares compounds with Mtb FBA inh | AID 651616;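 also: 0% = vehicle wells and 100% = reference inhibitor wells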
GDH-TPI counter-2: counter-screen for M. tuberculosis FBA inhibitors: GDH-TPI coupled enzyme inhibition | shares compounds with Mtb FBA inh | GDH-TPI coupled enzyme counterscreen, fluorescence | inhibition, % at 1 µM | 81% of 5,600 active | AID 652141; in the data active = inhibition above about 10%
* marks the source's active call; other numbers are inactive results; · = no result shown; + = active, no number. Rule as the data show it, unless noted: active = inhibition above about 27%; inactive = the rest.

SMILES	PriA SSB inh	Mtb FBA inh	GDH-TPI counter-1	Mtb bLac sens	UGM FP inh	Rv3671c inh	Mtb FBA confirm	GDH-TPI counter-2
Cc1cncnc1N1CCN(S(=O)(=O)Cc2cc(F)ccc2F)CC1	-11	·	·	·	·	·	·	·
CCc1ccc(OCC(=O)Nc2ccc(-c3cc4ccccc4oc3=O)c(OC)c2)cc1	-8	37*	12	-2	-1	-37	64*	46*
COc1ccc(/C=C/C(=O)NCCn2c(C)cc3ccccc32)cc1OC	7	0	20	-4	0	5	·	·
O=C(Nc1nccs1)c1ccccc1N=Cc1ccccc1	-54	87*	11	0	2	1	-2	4
O=S(=O)(CCOc1ccccc1)NCCn1nc(-c2ccncc2)cc1C1CC1	2	·	·	·	·	·	·	·
CCOC(=O)Nc1ccc2c3c(cccc13)-c1ccccc1-2	-23	57*	13	·	·	·	70*	61*
O=C(/C=C/c1ccco1)OCn1nnc2ccccc2c1=O	-4	-1	-2	100	4	5	·	·
COc1ccc(OC)c(-c2csc(NC(=O)c3cc(C)n(C)n3)n2)c1	-10	·	·	·	·	·	·	·
Cc1cccc(NC(=O)C(C)SCc2nc3sc4c(c3c(=O)[nH]2)CCCC4)n1 (stereo not drawn)	-1	31*	6	-1	1	-4	153*	93*
Cc1cc(S(=O)(=O)NCC(c2ccsc2)N2CCN(C)CC2)ccc1F (stereo not drawn)	-12	·	·	·	·	·	·	·
Cc1ccccc1CC1(CO)CCCN(C(=O)CCCN2CCCCC2=O)C1 (stereo not drawn)	4	29*	3	-7	4	0	24	23*
COc1ccc(/C=C\c2cc(OC)c(OC)cc2CC[N+](C)(C)C)cc1OC	11	34*	21	-1	-2	1	0	-3
O=C(O)c1ccc(-c2ncc[nH]2)cc1	-9	49*	-2	-3	0	-8	0	2
COc1cc(C=NNC(=O)C(=O)NCC2CCCO2)ccc1OCC(=O)N1CCOCC1 (stereo not drawn)	-7	·	·	·	·	·	·	·
COCc1cc(C)nc(NC2CCCCC2)c1C#N	-16	85*	11	0	-2	3	81*	67*
Cc1cc(N2CCN(C(=O)c3ccco3)CC2)n2ncc(-c3ccccc3)c2n1	-13	2	14	58	1	2	·	·
Cc1c(C(=O)OCC(=O)N2C(C)CCCC2C)oc2ccccc12 (stereo not drawn)	-12	8	-2	-26	-1	0	·	·
CCCC1=C(C(=O)OCC)C(c2ccco2)C(C#N)=C(N)O1 (stereo not drawn)	-9	57*	6	-10	2	5	99*	68*
COc1ccc(NC(=S)Nc2ncccc2C)cc1OC	-3	2	-1	6	-1	-2	·	·
O=C(NNC(=O)c1ccc2ccccc2c1O)NC1CCCCC1	35	24	19	-3	1	·	·	·
CC1CCN(CC(CS(=O)(=O)c2ccc([N+](=O)[O-])cc2)N2CCC(C)CC2)CC1 (stereo not drawn)	-3	55*	10	·	3	2	74*	60*
CN(C)S(=O)(=O)c1cccc(N=C2NN=C(c3ccccc3)CS2)c1	36	·	·	5	4	1	·	·
Cc1c(NC(=S)NN=Cc2ccc([N+](=O)[O-])cc2O)c(=O)n(-c2ccccc2)n1C	21	·	·	·	·	·	·	·
CCn1nnc2c(N3CCN(C(=O)c4ccco4)CC3)ncnc21	8	·	·	·	·	·	·	·
Cc1ccnc(Nc2cc(N3CCN(C(=O)c4cccs4)CC3)nc(C)n2)c1	-15	·	·	·	·	·	·	·
SMILES	PriA SSB inh	Mtb FBA inh	GDH-TPI counter-1	Mtb bLac sens	UGM FP inh	Rv3671c inh	Mtb FBA confirm	GDH-TPI counter-2
CCOC(=O)CCc1c(C)c2ccc(OCC(=O)N(CC)CC)c(C)c2oc1=O	-2	76*	0	10	-2	4	18	20*
COc1ccccc1-c1coc2c(CN3CCOCC3)c(O)ccc2c1=O	-9	73*	20	-2	0	-6	153*	124*
COc1ccc(CNC(=O)C2Cc3c(-c4ccccc4)ccnc3O2)cc1OC (stereo not drawn)	·	1	5	·	·	·	·	·
O=C(/C=C/c1cc2c(cc1Br)OCO2)c1ccccn1	-14	·	·	·	·	·	·	·
CCN(CC(=O)Nc1c(F)cccc1F)C(=O)COc1ccc2c(C)cc(=O)oc2c1	-8	30*	13	-9	-1	-12	123*	109*
Nc1cc(Cl)nc(NN=Cc2ccccc2[N+](=O)[O-])n1	-9	·	·	·	·	·	·	·
Cc1cc(C)n(CC(=O)NCc2ccc(Cl)cc2)c(=O)c1-c1nc(-c2cccc(Cl)c2)no1	-5	·	·	·	·	·	·	·
O=C(CNC(=O)c1ccco1)N/N=C/c1ccc(O)cc1O	·	2	16	1	0	-9	·	·
CCC(=O)NC(N)=Nc1nc(C)c2cc(C)c(C)cc2n1	-8	·	·	·	·	·	·	·
CCOc1ccc2[nH]c(=O)c(CN(Cc3ccco3)C(CC)c3nnnn3Cc3ccccc3)cc2c1 (stereo not drawn)	-20	27*	-9	60	2	-5	+	+
CCc1cc(=O)oc2cc(C)cc(OCC(=O)NCc3ccccn3)c12	-11	84*	0	-4	-2	4	196*	144*
CCCCn1c(NC(=O)c2ccc(Br)o2)c(C(=O)OCC)c2nc3ccccc3nc21	1	58*	11	4	-2	-256	+	179*
CCOc1ccc(C=NOCC(=O)NCc2ccco2)cc1	12	·	·	·	·	·	·	·
O=C(c1ccccc1OC(F)(F)F)N1CCN(C(=O)c2cnn3c2CCCC3)CC1	-7	·	·	·	·	·	·	·
CCC(C)Sc1ccc(-c2nc3cc(C)ccn3c2NC2CCCCC2)cc1 (stereo not drawn)	17	33*	29	97	·	-2	+	+
COc1ccc(C2SCC(=O)N2c2c(C)n(C)n(-c3ccccc3)c2=O)cc1OC (stereo not drawn)	-5	47*	-1	3	0	-2	58*	45*
Cc1cc(=O)oc2cc(NC(=O)COc3cccc(C(F)(F)F)c3)ccc12	-9	41*	16	1	-3	-4	71*	50*
CC(Nc1oc(-c2ccco2)nc1C#N)c1ccccc1 (stereo not drawn)	9	49*	13	4	1	-11	0	-3
COc1cc2cncc(Cc3ccccc3)c2cc1O	-4	58*	15	·	·	·	85*	78*
Cc1ccc(NS(=O)(=O)c2ccc(NC(=O)C(C)Sc3ccc(Cl)cc3)cc2)c(C)c1 (stereo not drawn)	-4	81*	2	0	0	-207	2	-3
CC1(C(=O)N(CC(=O)NC2CCCC2)C2CCCC2)CC(=O)N=C2C=CC=CN21 (stereo not drawn)	-6	110*	25	-2	0	12	-1	-5
Cc1cccc(C2=NN(c3ccccc3)[C@H](CO)[C@H]2c2ccc(F)cc2)c1	1	63*	3	·	·	·	91*	61*
